According to PubChem BioAssay (NCATS):
Results filed as inconclusive are left out. Entries that show only a call come without a potency. The source made the active and inactive calls. The call rests on the fitted dose curve; in most records, active means well fitted inhibition curve with a large enough effect; inconclusive means small, poorly fitted or top-dose-only effect; inactive means flat fitted curve, though single readings scatter.

What follows are compounds tested against Calcium and integrin-binding protein 1 (Homo sapiens) (UniProt Q99828) (assay: Primary qHTS for Identification of Calcium Integrin Binding Protein 1 (CIB1) Competitor (AID 1508620;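 on activity change, negative = inhibition: GST tagged CIB1 binding a fluorescein labelled alphaIIb integrin peptide tracer; top concentration of the series differs between compounds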)). Conditions: CIB1-GST / FITC-alphaIIb peptide fluorescence polarization; series mostly up to 114 µM.
Calcium and integrin-binding protein 1 (Homo sapiens), sequence (Q99828 whole entry, looked up): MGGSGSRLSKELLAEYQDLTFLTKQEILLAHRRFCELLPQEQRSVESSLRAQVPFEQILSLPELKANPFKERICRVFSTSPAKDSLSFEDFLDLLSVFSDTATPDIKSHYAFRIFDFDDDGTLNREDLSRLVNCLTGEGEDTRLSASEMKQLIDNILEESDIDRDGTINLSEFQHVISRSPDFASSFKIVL
From the text: Assay Provider: Ulhas P. Naik, PhD Sidney Kimmel Medical College Thomas Jefferson University, Philadelphia, PA Primary function of platelets is to maintain hemostasis. At the site of vascular injury, platelets adhere to adhesive proteins such as collagen and von Willebrand factor. Adherent platelets are activated and generate soluble platelet agonists such as thrombin, ADP and thromboxane A2. Following exposure of circulating platelets to these agonists, results in platelet shape change, granule secretion and activation of platelet integrin alphaIIb-beta3. Ligand binding to activated integrin alphaIIb-beta3 triggers outside-in signaling, leading to platelet aggregation, stabilization of platelet plug, and clot retraction. Upon atherosclerotic plaque rupture also causes platelet plug formation, which underlies a number of cardiovascular diseases such as myocardial infraction and stroke. A number of anti-platelet drugs such as aspirin, clopidogrel, prasugrel, vorapaxar, and eptifibatide are currently available to prevent the thrombotic complications. However, these anti-platelet agents have several limitations including inherent variability in individual responses, developing resistance, and serious bleeding side effects. For these reasons they are not suitable for long-term protection. Based on the experiences with current anti-platelet drugs, it appears that the most useful therapeutic approach is to intersect the secondary responses such as integrin outside-in signaling or recruitment of platelets by TxA2 and secreted ADP. Compounds, which can largely preserve the primary hemostatic function of platelets but inhibit secondary response will be most desired therapeutic agents for treatment of cardiovascular disease. CIB1 is a calcium integrin binding protein, which specifically interact with the alphaIIb subunit of integrin alphaIIb-beta3. Binding of CIB1 to alphaIIb regulates the outside-in signaling in platelets, which is needed for thrombus stabilization and thrombus growth. […] Therefore, we propose that discovery of a small molecule that can prevent the association of CIB1 and alphaIIb-beta3 will be a potential anti-platelet agent that can block the thrombus formation without undue effect on hemostasis. Reference: [1] Naik MU, Nigam A, Manrai P, et al. CIB1 deficiency results in impaired thrombosis: the potential role of CIB1 in outside-in signaling through integrin alpha IIb beta 3. J Thromb Haemost.
PROTOCOL TABLES SEQUENCE No. (1, 2, 3, etc.); […] (e.g., Cells, Incubation, Reagent, etc.); VALUE and DESCRIPTION. 1; Reagent; 3 uL; Protein or buffer (4/3x) 2; Compound; 46 nL; Control inhibitor / compound library 3; Time; 15 min; Room temperature incubation 4; Reagent; 1 uL; Fluorescent labeled peptide (4x) 5; Time; 1000 rpm; Centrifuge 6; Time; 15 min; Room temperature incubation 7; Detection; Ex 480/ Em 540; ViewLux Fluorescence Read NOTES (numbers refer to sequence above) 1; Protein Mixture: C1B1-GST (final concentrations of 1 uM). […] 3; Room temperature incubation. 4; Fluorescent Labeled Peptide: FITC-aIIb (final concentration of 100 nM). Sequence of alphaIIb peptide: Acetyl-[…]-FITC (purity is 95.83%). 5; Centrifuge 1000 rpm (164 g) for 15 seconds. 6; Room temperature incubation. 7; ViewLux Fluorescent Polization Read: excitation = 480(20) / emission = 540(25) S and P; FITC Dichroic mirror.
Potency means the concentration at half of the fitted maximal effect.

Row | SMILES | Potency | activity change, negative = inhibition
1 | CC(C)Nc1cccnc1N1CCN(C(=O)c2cc3cc(NS(C)(=O)=O)ccc3[nH]2)CC1 | inactive | 
2 | NS(=O)(=O)c1ccc(Cl)c(S(N)(=O)=O)c1 | inactive | 
3 | O=[N+]([O-])c1ccc(/C=N\O)o1 | inactive | 
4 | CCOC(=O)[C@@](C)(N)Cc1ccc(O)c(O)c1 | inactive | 
5 | c1ccc(-c2nc[nH]c2-c2ccccc2)cc1 | inactive | 
6 | N#CCC(=O)NN | inactive | 
7 | CN1CCC[C@@H]1CCO[C@](C)(c1ccccc1)c1ccc(Cl)cc1 | inactive | 
8 | C[N+]1(C)CCC(=C(c2ccccc2)c2ccccc2)CC1 | inactive | 
9 | CCCCCCCCNC(C)C(O)c1ccc(SC(C)C)cc1 (stereo not given) | inactive | 
10 | CCOc1ccccc1OCCN[C@H](C)Cc1ccc(OC)c(S(N)(=O)=O)c1 | inactive | 
11 | N=C(N)N1CCc2ccccc2C1 |  | -1.23% [at 12.4 µM] (inactive)
12 | CCc1ccc(C(=O)C(C)CN2CCCCC2)cc1 (stereo not given) | inactive | 
13 | CC(=O)Nc1ccc(S(=O)(=O)Nc2ccc([N+](=O)[O-])cc2)cc1 | inactive | 
14 | COc1ccc2c(c1)c1c3n2CCN(C)C3=NCC1 | inactive | 
15 | CCCN(CCC)S(=O)(=O)c1ccc(C(=O)O)cc1 | inactive | 
16 | CCOC(=O)Nc1ccc2c(c1)N(C(=O)CCN1CCOCC1)c1ccccc1S2 | inactive | 
17 | CCCCC(CC)COC(=O)c1ccc(N(C)C)cc1 (stereo not given) | inactive | 
18 | COc1cc(NS(=O)(=O)c2ccc(N)cc2)ncn1 | inactive | 
19 | O=C(O)C1(C(=O)O)CCC1.[NH2-].[NH2-].[Pt+2] | inactive | 
20 | CC(C)CCCC(C)N (stereo not given) | inactive | 

Row | SMILES | Potency | activity change, negative = inhibition
21 | OC[C@H]1O[C@@H](Oc2ccc(O)cc2)[C@H](O)[C@@H](O)[C@@H]1O | inactive | 
22 | O=C(O)CCc1nc2ccccc2[nH]1 | inactive | 
23 | COc1cc([C@H]2Oc3cc([C@H]4Oc5cc(O)cc(O)c5C(=O)[C@@H]4O)ccc3O[C@@H]2CO)ccc1O | 35.5 µM (active) | 
24 | C[N+]1(CC2COC(c3ccccc3)(C3CCCCC3)O2)CCCCC1 (stereo not given) | inactive | 
25 | NC(=O)C1(N2CCCCC2)CCN(CCCC(=O)c2ccc(F)cc2)CC1 | inactive | 
26 | C/C=C/c1ccc(O)c(OC)c1 | inactive | 
27 | CC(C)Cc1ccc(CC(=O)O)cc1 | inactive | 
28 | Cn1c(=O)c2[nH]c(Br)nc2n(C)c1=O | inactive | 
29 | N/C(=N\N=C\c1ccc(Cl)cc1)N/N=C/c1ccc(Cl)cc1 | inactive | 
30 | Nc1nc(N)c(-c2ccccc2)s1 | inactive | 
31 | NC(N)=NN=C(/C=C/c1ccc([N+](=O)[O-])o1)/C=C/c1ccc([N+](=O)[O-])o1 | inactive | 
32 | CCCCCCCCCCCCCC[N+](C)(C)Cc1ccccc1 | inactive | 
33 | CC(=O)NCCCCCC(=O)O | inactive | 
34 | OC[C@H]1O[C@@H]2O[C@H]3[C@H](O)[C@@H](O)[C@@H](O[C@H]4[C@H](O)[C@@H](O)[C@@H](O[C@H]5[C@H](O)[C@@H](O)[C@@H](O[C@H]6[C@H](O)[C@@H](O)[C@@H](O[C@H]7[C@H](O)[C@@H](O)[C@@H](O[C@H]8[C@H](O)[C@@H](O)[C@@H](O[C@H]1[C@H](O)[C@H]2O)O[C@@H]8CO)O[C@@H]7CO)O[C@@H]6CO)O[C@@H]5CO)O[C@@H]4CO)O[C@@H]3CO | inactive | 
35 | CCCN(CCc1cccs1)[C@H]1CCc2c(O)cccc2C1 | inactive | 
36 | FC1(F)C(F)(F)C(F)(F)C2(F)C(F)(F)C(F)(F)C(F)(F)C(F)(F)C2(F)C1(F)F (stereo not given) | inactive | 
37 | COc1ccc(C(=O)c2ccccc2)c(O)c1 | inactive | 
38 | C[C@@]12C(=O)OC(=O)[C@]1(C)C1CCC2O1 | inactive | 
39 | CC(C)n1c(/C=C/[C@@H](O)C[C@@H](O)CC(=O)O)c(-c2ccc(F)cc2)c2ccccc21 | inactive | 
40 | O=C(CCN1CCN2CCCC2C1)N1c2ccccc2Sc2ccc(Cl)cc21 (stereo not given) | inactive | 
